Assay outcomes from PubChem BioAssay.
Sfp inh: inhibitors of Bacillus subtilis Sfp phosphopantetheinyl transferase; Q9F4F7; Biochemical Sfp PPTase activity, qHTS; Potency, µM, inactives show largest response in the series, negative = inhibition, most hits filed as inhibitors; hit rate 3.5% among 310,000; AID 1490;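 further: the enzyme is Sfp with the accession as filed and its product quenches rhodamine fluorescence; 0% = enzyme reaction without inhibitor and -100% = no enzyme wells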
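Step 1, compound plus 15 nM Sfp-PPTase, 15 min, room temperature. Step 2, add rhodamine-CoA (5 uM) and BHQ-2-YbbR (12.5 uM). Step 3, read 525/598 nm fluorescence at 0 and 30 min.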
ALOX12 inh: ALOX12 (human) lipoxygenase inhibition; Potency, µM (top dose mostly 108 µM), for the others: top-dose activity change, negative = inhibition, usual class: inhibitors; purified 12hLO, xylenol orange hydroperoxide absorbance; hit rate 1.1% among 580,000; P18054; further: on the % scale 0 is the no-effect control and ±100 the full control effect
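Hydroperoxide product was detected by ferrous iron/xylenol orange as the 573 to 405 nm absorbance ratio. Arachidonic acid at 40 uM (final) was turned over for 30 min at room temperature by 150 nM human 12hLO, pH 7.0 Hepes buffer, after 15 min compound preincubation.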
JMJD2A Tudor: inhibitors of human JMJD2A Tudor domain. O75164. AlphaScreen JMJD2A-Tudor / H3K4me3 peptide binding. Potency, µM (top dose mostly 114 µM), inactives show top-dose activity change, negative = inhibition, actives largely listed as inhibitors. hit rate 4.4% among 390,000. AID 504339; further: on the % scale 0 is the no-effect control and ±100 the full control effect; nearly all actives have a fitted effect of over 50% in size
HP1b binding inh: HP1-beta chromodomain-methylated histone interaction inhibition; P83916; AlphaScreen HP1-beta / biotin-H3K9me3 peptide binding; Potency, µM (doses to about 114 µM), for inactives: at the top dose activity change, negative = inhibition, actives largely listed as inhibitors; hit rate 0.56% among 390,000; AID 540317; further: nearly all actives have a fitted effect of over 70% in size
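HP1-beta protein (50 nM final) preincubated 30 min at room temperature with biotinylated H3(1-18)K9me3 peptide (50 nM) in PBS pH 7.4, 0.01% Tween-20, then compound added for 30 min. AlphaScreen streptavidin donor/nickel chelate acceptor beads (10 ug/mL final), 30 min dark, luminescence read.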
BAZ2B inh: blocks human BAZ2B; Q9UIF8; AlphaScreen BAZ2B-H3K14Ac peptide displacement; Potency, µM (highest dose often 114 µM), for the others: top-dose activity change, negative = inhibition, most hits filed as inhibitors; hit rate 4.4% among 360,000; further: on the % scale 0 is the no-effect control and ±100 the full control effect; nearly all actives have a fitted effect of over 60% in size
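AlphaScreen displacement of biotin-H3(5-23)K14Ac peptide (50 nM final) from BAZ2B (50 nM final) in PBS pH 7.4, 0.01% Tween-20; complex preformed 30 min RT, then compounds (top 110 uM) 30 min RT, beads 20 min dark.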
G9a inh: inhibitors of human histone lysine methyltransferase G9a; Q96KQ7; G9a H3K9 monomethylation, AlphaScreen, 2 h; Potency, µM (highest dose often 102 µM), without a hit: at the top dose activity, negative = inhibition, hits mostly inhibitors; hit rate 8.8% among 350,000; AID 504332; further: on the % scale 0 is the no-effect control and ±100 the full control effect; nearly all actives have a fitted effect of over 75% in size
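Chemiluminescent proximity detection of H3K9 monomethylation, read after 10 min bead incubation in the dark. Reaction: 20 nM G9a, 500 nM biotin-H3K9 peptide, 20 uM SAM cofactor, 2 h, room temperature, following 15 min enzyme-compound preincubation.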
* = called active by the depositor; i = inactive; ? = inconclusive; nt = no result shown; [ ] = remark or other dose. An excerpt weighted towards active compounds, which were near 8.7% of everything screened. The call rests on the fitted dose curve; in most records, active means well fitted curve in the direction sought with a large enough effect; inconclusive means small, poorly fitted or top-dose-only effect, or another doubt; inactive means no such curve, though single readings can be large; an effect the other way counts as inactive or inconclusive. Potency means the concentration at half of the fitted maximal effect.

SMILES	Sfp inh	ALOX12 inh	JMJD2A Tudor	HP1b binding inh	BAZ2B inh	G9a inh
O=C(c1ccco1)N(c1ccccn1)c1ccccn1	-5.6%	0.0%	1.8%	32.8%	-3.1%	5.4%[2.33 µM]
Cc1ccc2[nH]c(CSc3nnc(NC(=O)c4ccccc4F)s3)cc(=O)c2c1	nt	-26.8%	-7.8%	21.3%[57 µM]	4.5%	-13.7%[59 µM]
O=C(Cc1ccc(Cl)cc1)Nc1ccc2nn(-c3ccccc3)nc2c1	nt	-13.4%	-2.6%	31.7%	-1.7%	3.9%[59 µM]
COC[C@@H]1CN(Cc2cccc(C(F)(F)F)c2)C[C@H]1C(=O)NC1CC1	nt	72.3%	nt	nt	nt	nt
CCOc1c(Cl)cc(C(=O)N(Cc2ccc(N(C)C)cc2)Cc2ccco2)cc1Cl	nt	-25.5%	12.6µM*	-23.8%	12.6µM*	?
CNC(=S)NNC(=O)c1cccnc1	nt	39.7%	nt	nt	nt	nt
COc1ccc(NC(=O)c2ccccc2)c2cccnc12	nt	77.5%	nt	nt	nt	nt
O=c1[nH]c(-[n+]2ccc3ccccc3c2)c(/C=N/N=C(\[O-])c2ccccc2)s1	-3.8%	-3.8%	-9.3%	35.2%	-17.9%	?
CC(C)(C)c1ccc(C23OC(=O)C(C)(C)C2OC(=O)C3(C)C)cc1 (centres undefined)	nt	29.2%	nt	nt	nt	nt
CC1=C(C(=O)NCc2ccccc2)C(c2ccccc2)NC(=S)N1 (centres undefined)	nt	-6.4%	nt	nt	nt	nt
Cc1ccnc(SCC(=O)c2cccs2)n1	-15.9%	-7.4%	-8.3%	35.3%	-4.4%	35.5µM*
O=[N+]([O-])/C=C/c1cc2ccccc2[nH]1	-6.6%	39.2%	-28.9%	21.2%	-29.3%	17.8µM*
CCOC(=O)C1(C)NC(c2ccc(N(C)C)cc2)C2C(=O)N(c3ccc(OC)cc3)C(=O)C21 (centres undefined)	20.0%	-4.9%	-20.0%	13.4%	4.2%	-11.0%
Cc1nonc1NC(=O)CSc1cn[nH]n1	8.0%	1.5%	-7.9%	18.3%	-19.1%	50.1µM*
Cc1cc2c(cc1S(=O)(=O)N1CCC(C(=O)N3CCCC3)CC1)OCC(=O)N2	nt	1.1%	nt	nt	nt	nt
CCN(C(=O)C(NS(=O)(=O)c1cccc2nsnc12)c1ccccc1)c1ccccc1 (centres undefined)	nt	?	?	5.3%	nt	2.82µM*
CN(c1ccccc1)S(=O)(=O)CS(=O)(=O)N(C)c1ccccc1	nt	3.8%	-0.7%	35.0%	nt	nt
CCCCn1c(N)c(N(CCOC)C(=O)COC(=O)CNC(=O)c2ccc(Cl)c(Cl)c2)c(=O)[nH]c1=O	nt	-2.8%	-7.1%	56.5%	nt	nt
CC(C)N1C(=S)N(Cc2ccco2)C(=O)C1CC(=O)Nc1ccccc1 (centres undefined)	-38.9%	?	-18.9%	19.7%	?	50.1µM*
O=C(CSc1nc2ccccc2o1)Nc1cc(Cl)cc(Cl)c1	nt	-22.9%	nt	nt	nt	nt
O=[N+]([O-])c1ccc(/C=N/n2c(-c3cccnc3)n[nH]c2=S)cc1	?	-16.4%	8.91µM*	-0.8%	2.8%	-126.8%
COc1cc(C(c2c(C)[nH][nH]c2=O)c2c(C)[nH][nH]c2=O)ccc1OS(=O)(=O)c1ccc(C)cc1	-7.1%	5.8%	-29.3%	20.6%	-25.9%	2.82µM*
CCOc1ccc(NC(=O)CCc2c(C)nc3c(-c4ccccc4)c(C)nn3c2C)cc1	nt	0.0%	-13.1%	27.3%	-1.7%	-36.1%[59 µM]
Cn1c(SCc2cc(=O)n3cc(Br)ccc3n2)nnc1C1COc2ccccc2O1 (centres undefined)	-9.5%	?	50.1µM*	29.5%	?	-17.8%[59 µM]
CCOC(=O)Cc1c[nH]c(=S)[nH]c1=O	79.4µM*	?	?	14.4%[57 µM]	-8.5%	-8.6%[2.33 µM]
SMILES	Sfp inh	ALOX12 inh	JMJD2A Tudor	HP1b binding inh	BAZ2B inh	G9a inh
CC(=O)c1ccccc1NC(=O)CSc1ncnc2ccccc12	nt	34.0%	nt	nt	nt	nt
CC(=O)Nc1ccc(C(=O)NC(CC(=O)O)c2ccc(C(C)(C)C)cc2)cc1 (centres undefined)	nt	20.1%	nt	nt	nt	nt
Cc1ccc(C(=O)NCC(=O)OC(C)C(=O)Nc2ccccc2[N+](=O)[O-])s1 (centres undefined)	nt	0.0%	-3.0%	29.2%	nt	nt
CCCc1nnc(NC(=O)CCS(=O)(=O)Cc2ccccc2)s1	-12.3%	-9.8%	-6.7%	15.1%	6.8%	44.7µM*
COCCN(C(=O)COC(=O)CNC(=O)c1cccs1)c1c(N)n(Cc2ccccc2)c(=O)[nH]c1=O	nt	?	-10.3%	-6.6%	-1.3%	11.2µM*
O=C(NCc1ccccc1)c1ccccc1C(=O)c1ncc[nH]1	?	-0.3%	-2.0%	28.7%	?	12.6µM*
Cc1cc(C)nc(N/N=C/c2ccccc2Cl)n1	-18.0%	0.0%	-7.0%	40.7%	-5.5%	5.9%[59 µM]
